Values joined by “and” are separate entries in the source; they are usually repeats but may differ in a detail not shown here. Equal entries are not always repeated. Results filed as inconclusive are left out. Active and inactive are the calls of the source. Calls come from the whole dose curve; as a rule, active = well fitted curve in the direction sought with a large enough effect; inconclusive = small, poorly fitted or top-dose-only effect, or another doubt; inactive = no such curve, though single readings can be large; an effect the other way counts as inactive or inconclusive.
What was measured:
[1] = target: Cellular tumor antigen p53 (Homo sapiens) (UniProt P04637); experiment: Primary qHTS for small molecule compounds that upregulate eGFP-tagged delta133p53alpha (in N-terminal) cells. (AID 2060322); conditions: NCI-H358 eGFP-delta133p53alpha fluorescence, 24 h; activation: hits give high values; note: nearly all actives have a fitted effect of over 75% in size; note: potency is the fitted concentration of half-maximal effect;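 for activation: series mostly up to about 56 µM; 0% = DMSO vehicle and 100% = reference activator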
In short: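 NCI-H358 cells pre-induced 24 h with 10 ng/ml doxycycline to express N-terminal eGFP-delta133p53alpha, then dosed 24 h at 37C without doxycycline; fixed, Hoechst-stained, GFP intensity by laser scanning cytometry, normalized to DMSO (0%) and 57.5 uM 5-azacytidine (100%).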

[2] = target: Aldehyde dehydrogenase, mitochondrial (Homo sapiens) (UniProt P05091); experiment: qHTS for Inhibitors of the Aldehyde Dehydrogenase Family (ALDH2) Primary screen (AID 2061308);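 note: plate controls were vehicle for no effect and reference inhibitor for full effect; nearly all actives have a fitted effect of over 55% in size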
[3] = target: Retinaldehyde dehydrogenase 3 (Homo sapiens) (UniProt P47895); experiment: qHTS for Inhibitors of the Aldehyde Dehydrogenase Family (ALDH1A3) Primary screen (AID 2061315);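 note: plate controls were DMSO vehicle for no effect and reference inhibitor for full effect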
[4] = BET inhibitor-based combinations targeting novel dependencies in MECOM-rearranged (r) AML: SET-2 cell line (AID 2202231); conditions: SET-2 AML cells viability, CellTiter-Glo luminescence, 48 h; viability: hits give low values, concentration not given here; note: nearly all actives have a fitted effect of over 35% in size; note: potency is the fitted concentration of half-maximal effect;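 for viability: plate controls were DMSO treated cells for no effect and wells without cells for full effect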
In short: (§1)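 A 48 hr incubation preceded viability reading by CellTiter-Glo, with 15 min room-temperature development. Dose series had 11 points; normalization used DMSO and empty wells; AUC was computed and mean-centered per line as Z-AUC.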

[5] = BET inhibitor-based combinations targeting novel dependencies in MECOM-rearranged (r) AML: OCI-AML3 cell line (AID 2202232); conditions: Potency: OCI-AML3 viability; note: nearly all actives have a fitted effect of over 35% in size; note: potency is the fitted concentration of half-maximal effect
In short: as §1

[6] = BET inhibitor-based combinations targeting novel dependencies in MECOM-rearranged (r) AML: HNT-34 cell line (AID 2202234); note: nearly all actives have a fitted effect of over 35% in size; note: potency is the fitted concentration of half-maximal effect
In short: (§2)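 Each compound is tested in an 11-point concentration series against 500 seeded cells/well for 48 hr. The luminescent viability signal is normalized to DMSO and blank wells, then reduced to AUC and a cell-line-centred Z-AUC.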

[7] = BET inhibitor-based combinations targeting novel dependencies in MECOM-rearranged (r) AML: UCSD-AML1 cell line (AID 2202235); note: nearly all actives have a fitted effect of over 40% in size; note: potency is the fitted concentration of half-maximal effect
In short: as §2

[8] = BET inhibitor-based combinations targeting novel dependencies in MECOM-rearranged (r) AML: AML-191 cell line (AID 2202236; note: nearly all actives have a fitted effect of over 35% in size; note: potency is the fitted concentration of half-maximal effect)
In short: as §1

[9] = BET inhibitor-based combinations targeting novel dependencies in MECOM-rearranged (r) AML: AML-194 cell line (AID 2202237; note: nearly all actives have a fitted effect of over 40% in size; note: potency is the fitted concentration of half-maximal effect)
In short: as §1

[10] = BET inhibitor-based combinations targeting novel dependencies in MECOM-rearranged (r) AML: MV-4-11 cell line (AID 2202233); note: potency is the fitted concentration of half-maximal effect; nearly all actives have a fitted effect of over 45% in size
In short: as §2

Cellular tumor antigen p53 (Homo sapiens), sequence (P04637 whole entry, looked up): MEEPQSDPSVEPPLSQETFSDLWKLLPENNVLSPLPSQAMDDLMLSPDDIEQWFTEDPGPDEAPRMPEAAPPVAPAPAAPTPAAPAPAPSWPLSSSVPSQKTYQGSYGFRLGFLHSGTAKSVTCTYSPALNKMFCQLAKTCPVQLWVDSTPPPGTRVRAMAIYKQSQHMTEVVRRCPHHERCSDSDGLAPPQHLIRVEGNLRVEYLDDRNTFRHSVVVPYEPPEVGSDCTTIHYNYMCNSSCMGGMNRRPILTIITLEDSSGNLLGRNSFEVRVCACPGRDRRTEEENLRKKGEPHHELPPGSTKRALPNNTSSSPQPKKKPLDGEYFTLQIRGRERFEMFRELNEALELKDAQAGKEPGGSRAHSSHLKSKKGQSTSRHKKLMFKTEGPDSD

Cc1c(F)cc(C(=O)NC2CC2)cc1-c1c(F)cn2c(C(C)(C)C)nnc2c1F
inactive: activation [1] -8.93% | Potency [2] | Potency [3] | viability [4] 104% | Potency [5] | Potency [6] | Potency [7] | Potency [8] | Potency [9]

O=C(Nc1ccc(F)c(C(F)(F)F)c1)Nc1nnc(-c2ccncc2)s1
inactive: activation [1] -20.5% and 5% | Potency [2] | Potency [3] | viability [4] 100% | Potency [5] | Potency [6] | Potency [8] | Potency [9]

Nc1ccc(C(=O)Nc2cccc(-c3nc(N4CCOCC4)c4oc5ncccc5c4n3)c2)cn1
inactive: activation [1] 2.12% | Potency [2] | Potency [3]
active: Potency [4] 16.6 µM | Potency [5] 9.34 µM | Potency [6] 14.8 µM | Potency [7] 9.34 µM | Potency [8] 9.34 µM | Potency [9] 8.33 µM

CC(C)[C@H](CO)Nc1nc(Nc2ccc(C(=O)O)c(Cl)c2)c2ncn(C(C)C)c2n1
inactive: activation [1] 6.33% | Potency [2] | Potency [3] | viability [4] 109% | Potency [5] | Potency [6] | Potency [7] | Potency [8] | Potency [9]

O=C(Nc1ccc(Oc2ccnc3[nH]ccc23)c(F)c1)c1cccn(-c2ccc(F)cc2)c1=O
active: Potency [5] 13.2 µM | Potency [10] 0.0295 µM | Potency [9] 8.33 µM
inactive: activation [1] -27.3% and -22.3% | Potency [2] | Potency [3] | viability [4] 106% | Potency [7]

CC(C)c1nn(-c2c(Cl)cccc2Cl)c2nc(Cc3ccc(OCCO)cc3)[nH]c(=O)c12
inactive: Potency [2] | Potency [3]
active: Potency [1] 68.5 nM and 60.1 nM | Potency [4] 0.0417 µM | Potency [5] 0.0742 µM | Potency [10] 0.0417 µM | Potency [7] 0.0417 µM | Potency [8] 0.0295 µM | Potency [9] 0.0468 µM

From PubChem BioAssay (NCATS)
